# High-throughput results from PubChem BioAssay.
# PostGolgi yeast: growth inhibition of a yeast mutant, post-Golgi transport screen; post-Golgi transport phenotypic cell assay; inhibition, % at 10 µM; actives 0.9% (n = 98,000);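 also: yeast cells grown in 1536-well plates; yeast grown about 18 h at 30C before absorbance read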
# hDAT+cocaine: modulates human dopamine transporter uptake under cocaine; Q01959; LLC-PK1 hDAT cells, [14C]-dopamine uptake with cocaine IC80; actives deviate in either direction; B-score at 10 µM; actives 1.3% (n = 110,000);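 active = Z score or B-score, a plate-position-corrected score, falls beyond the plate's 99.7% confidence bounds, in either direction; inactive = both scores lie inside the 99.7% bounds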;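 also: scored against the spread of the other compound wells on the same plate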
# Cav32 inh: human Cav3.2 channel inhibition, primary screen; O95180; B-score at 10 µM; actives 4% (n = 100,000); Cav3.2-expressing cells, Fluo-4 calcium fluorescence FDSS; stronger effect = lower value;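 active = single-dose well whose peak fluorescence ratio is a statistical outlier from its plate by either plate-standardised score or position-corrected B-score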
# PostGolgi ctrl: yeast control strain growth, post-Golgi counter-screen; actives 5% (n = 98,000); AID 738; efflux-deficient yeast background strain, growth absorbance A615, 16 h; inhibition, % at 10 µM
# PLAP act: activates human placental alkaline phosphatase; P05187; purified PLAP enzyme, luminescent substrate read-out; stronger effect = higher value; activation fold at 20 µM; actives 1.2% (n = 96,000); in the data active = activation fold above about 2
# D1 allo mod: D1 dopamine receptor (human) allosteric modulation. P21728. HEK293 D1, CRE-luciferase, dopamine EC30 potentiation; actives deviate in either direction. B-score at 10 µM. actives 5.9% (n = 58,000);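 active = luminescence count or its row- and column-corrected plate score outside the 99.7% band of the plate's sample wells, on either side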
# Active calls of the source: *; x = not tested or not shown. Hits are enriched below; roughly 12% of the tested compounds scored in any of these assays. Rule as the data show it, unless noted: active = inhibition above about 30%; inactive = the rest.
SMILES,PostGolgi yeast,hDAT+cocaine,Cav32 inh,PostGolgi ctrl,PLAP act,D1 allo mod
Cc1nnc(SCc2cccs2)[nH]c1=O,x,-0.0004,-0.6,x,x,-0.082
O=C(c1cc2c(=O)oc3ccccc3c2s1)N1CCOCC1,2,0.47,0.2,4,0.9,-4.6*
COCC(C)NC(=O)NC1(C(F)(F)F)Oc2ccc(Cl)cc2O1 (stereo not drawn),2,-3.2*,0.11,8,0.7,-0.14
Cc1ccc(NC(=O)NC(=O)CN2C(=O)NC3(CCc4ccccc43)C2=O)c(C)c1 (stereo not drawn),-3,2.5*,-2.2,3,0.9,x
CSc1nc2ccc(S(=O)(=O)NC3CCCCC3)cc2s1,0,x,x,71*,0.8,-0.65
O=C(c1ccc(Cl)cc1)N(Cc1cccs1)C1CCS(=O)(=O)C1 (stereo not drawn),-3,-0.0049,-0.28,24,1,0.7
O=C(Cc1cccs1)N1CCN(c2nc(-c3ccc(Cl)cc3)cs2)CC1,1,1.6,0.3,51*,1.6,0.11
CSc1nc2ccc(NS(=O)(=O)c3ccc4c(c3)OCCO4)cc2s1,8,0.29,-4.5*,32*,1.2,-0.53
OCCNCc1cc(Br)ccc1OCc1ccc(Cl)cc1,-6,x,x,1,1.1,x
CN(C(=O)CN1CCC(NC(=O)C2CCCCC2)CC1)C1CCCCC1,-1,-1.1,1.3,2,2*,0.16
Cc1cc(C)c(C#N)c(SCC(=O)N2CCN(Cc3ccccc3)CC2)n1,16,1.2,-1,31*,1.6,0.17
Clc1ccc(CN2CCN(c3ncnc4scc(-c5cccs5)c34)CC2)cc1,7,1.8,-1,58*,1.8,x
CCOc1ccc2ccccc2c1/C=N/n1cncn1,18,1.5,0.39,5,0.7,1.9
CCOC(=O)Cc1cnc(NC(=O)Cn2nnc(-c3ccc(OCC)cc3)n2)s1,0,0.73,-7.2*,1,1.3,0.13
COCCN1Cc2cccc(C(=O)Nc3cccnc3)c2C1=O,-5,0.27,0.37,16,0.9,2.9
OC(COc1ccc(Cl)cc1)CN1CCCCC1 (stereo not drawn),0,-0.23,0.049,4,1.2,-1.8
CCc1nc(SCC(=O)N2CCCc3ccccc32)c2oc3ccccc3c2n1,11,-0.35,-2.3,37*,0.9,x
COC(C/C=C\C(=O)[C@@H](C)OCc1ccccc1)OC,x,-0.88,1.8,x,x,x
Cc1cccc(-n2ncc3c(N4CCC(C)CC4)ncnc32)c1,44*,0.11,-1,45*,1.6,-4.3*
CC(=O)c1oc2ccccc2c1N,-7,-0.33,0.066,-4,0.9,0.074
COc1c(N2C[C@@H]3CCCN[C@@H]3C2)c(F)cc2c(=O)c(C(=O)O)cn(C3CC3)c12,x,1.3,x,x,x,x
O=C1OCCC1N1C(=O)c2ccccc2S1(=O)=O (stereo not drawn),0,-0.47,0.3,-12,1.1,-4.3*
Cc1ccccc1SCc1noc(C(=O)NC(C)C)c1C(=O)O,7,-0.15,1.9,-7,1,x
CCN=C1SC(CC(=O)NCCc2ccc(OC)cc2)C(=O)N1CC (stereo not drawn),14,0.72,0.54,4,1.1,x
Cc1ccc(/C(N)=N/OC(=O)C23CC4CC(CC(C4)C2)C3)cc1,7,-7.1*,-1.6,21,0.7,x
SMILES,PostGolgi yeast,hDAT+cocaine,Cav32 inh,PostGolgi ctrl,PLAP act,D1 allo mod
OC1(c2cn(Cc3ccccc3)nn2)CCCCC1,0,0.78,0.069,38*,0.9,x
Cc1cc(C)cc(N(CC(=O)N2CCn3c2nc2ccccc23)S(=O)(=O)c2c(C)noc2C)c1,-6,0.15,-5.6*,13,1.3,0.15
O=C(N1CCN(c2ccccc2)CC1)C12CC3CC(CC(C3)C1)C2,12,-0.55,-1.6,45*,1.1,-1.5
COC(=O)C1C(=O)C2=C(CC1C)NC(C)=C(C(=O)OCCOc1ccccc1)C2c1ccc(C)o1 (stereo not drawn),7,1.9,-5.2*,17,x,-0.97
COc1ccc(C(=O)Cn2nnc(-c3ccccc3NC(=O)c3ccco3)n2)cc1,1,0.077,0.3,10,1,0
CCC(CC)C(=O)NCCc1cc2ccc(OC)cc2[nH]c1=O,-2,x,x,6,1,-0.29
O=C(c1ccco1)N1CCN(Cc2ccc(Cl)cc2)CC1,-4,0.17,x,35*,1,-0.68
